# In PubChem BioAssay AID1159580 (chemical genetic matrix, 2015):
# Among all 5,500 compounds or so, about 2,000 (36%) were called active. Another 18% or so got no clear call; they are omitted. The list shows a part of the results. Values without a mark were called inactive. Rule as the data show it: active = normalized growth mostly below about 0.91 (no sharp cut-off); inconclusive = no clear call, values can overlap the other calls; inactive = mostly above about 0.92.
# Experiment: chemical genetic growth profiling, strain panel (AID 1159580);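 also: tested at 20 µM; growth read once vehicle control cultures reached saturation at 30 °C; 1 = growth at the plate median or of vehicle wells; lower values mean less growth of the strain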
# Conditions: growth OD
# [1] = S. cerevisiae deletion strains, locus YDL101C, strain DUN1, stronger effect = lower value
# [2] = S. cerevisiae deletion strains, locus YHR030C, strain SLT2, stronger effect = lower value
# [3] = S. cerevisiae deletion strains, locus YAL013W, strain DEP1, stronger effect = lower value
# [4] = S. cerevisiae deletion strains, locus YBR229C, strain ROT2, stronger effect = lower value
# [5] = S. cerevisiae deletion strains, locus YDR150W, strain NUM1, stronger effect = lower value
# [6] = S. cerevisiae deletion strains, locus YEL061C, strain CIN8, stronger effect = lower value
# [7] = S. cerevisiae deletion strains, locus YGR078C, strain PAC10, stronger effect = lower value
# [8] = S. cerevisiae deletion strains, locus YHR087W, strain rtc3, stronger effect = lower value
# [9] = S. cerevisiae deletion strains, locus YJR043C, strain POL32, stronger effect = lower value
# [10] = S. cerevisiae deletion strains, locus YJR075W, strain HOC1, stronger effect = lower value
# [11] = S. cerevisiae deletion strains, locus YKL190W, strain CNB1, stronger effect = lower value
# [12] = S. cerevisiae deletion strains, locus YLR039C, strain RIC1, stronger effect = lower value
# [13] = S. cerevisiae deletion strains, locus YLR058C, strain SHM2 (second series), stronger effect = lower value
# [14] = S. cerevisiae deletion strains, locus YLR085C, strain ARP6, stronger effect = lower value
# [15] = S. cerevisiae deletion strains, locus YLR262C, strain YPT6, stronger effect = lower value
# [16] = S. cerevisiae deletion strains, locus YML094W, strain GIM5, stronger effect = lower value
# [17] = S. cerevisiae deletion strains, locus YMR219W, strain ESC1, stronger effect = lower value
# [18] = S. cerevisiae deletion strains, locus YMR263W, strain SAP30, stronger effect = lower value
# [19] = S. cerevisiae deletion strains, locus YNL153C, strain GIM3, stronger effect = lower value
# [20] = S. cerevisiae deletion strains, locus YNL298W, strain CLA4 (second series), stronger effect = lower value
# [21] = S. cerevisiae deletion strains, locus YNL322C, strain KRE1, stronger effect = lower value
# [22] = S. cerevisiae deletion strains, locus YNR030W, strain Alg12, stronger effect = lower value
# [23] = S. cerevisiae deletion strains, locus YPL055C, strain LGE1, stronger effect = lower value
# [24] = S. cerevisiae deletion strains, locus YPL241C, strain CIN2, stronger effect = lower value
# [25] = S. cerevisiae deletion strains, locus YPR135W, strain CTF4, stronger effect = lower value
structure (smiles),measurement,setting,value
CC(=O)c1ccccc1C(=O)c1ccc(C(C)(C)C)cc1,normalized growth,"S. cerevisiae deletion strains, locus YAR019C, strain CDC15, stronger effect = lower value",0.961
same,normalized growth,"S. cerevisiae deletion strains, locus YBL105C, strain PKC1, stronger effect = lower value",0.961
same,normalized growth,"S. cerevisiae deletion strains, locus YBR135W, strain CKS1, stronger effect = lower value",0.957
same,normalized growth,"S. cerevisiae deletion strains, locus YBR136W, strain MEC1, stronger effect = lower value",0.96
same,normalized growth,"S. cerevisiae deletion strains, locus YBR160W, strain CDC28, stronger effect = lower value",0.959
same,normalized growth,"S. cerevisiae deletion strains, locus YDL017W, strain CDC7, stronger effect = lower value",0.956
same,normalized growth,"S. cerevisiae deletion strains, locus YDL028C, strain MPS1, stronger effect = lower value",0.961
same,normalized growth,[1],0.95
same,normalized growth,"S. cerevisiae deletion strains, locus YDL108W, strain KIN28, stronger effect = lower value",0.964
same,normalized growth,"S. cerevisiae deletion strains, locus YDL132W, strain cdc53, stronger effect = lower value",0.958
same,normalized growth,"S. cerevisiae deletion strains, locus YDL214C, strain PRR2, stronger effect = lower value",0.969
same,normalized growth,"S. cerevisiae deletion strains, locus YDR052C, strain DBF4, stronger effect = lower value",0.964
same,normalized growth,"S. cerevisiae deletion strains, locus YDR054C, strain cdc34, stronger effect = lower value",0.957
same,normalized growth,"S. cerevisiae deletion strains, locus YDR226W, strain ADK1, stronger effect = lower value",0.96
same,normalized growth,"S. cerevisiae deletion strains, locus YDR477W, strain SNF1, stronger effect = lower value",0.969
same,normalized growth,"S. cerevisiae deletion strains, locus YER123W, strain YCK3, stronger effect = lower value",0.982
same,normalized growth,"S. cerevisiae deletion strains, locus YER133W, strain GLC7, stronger effect = lower value",0.953
same,normalized growth,"S. cerevisiae deletion strains, locus YFL009W, strain cdc4, stronger effect = lower value",0.953
same,normalized growth,"S. cerevisiae deletion strains, locus YFL029C, strain CAK1, stronger effect = lower value",0.953
same,normalized growth,"S. cerevisiae deletion strains, locus YFR003C, strain YPI1, stronger effect = lower value",0.961
same,normalized growth,"S. cerevisiae deletion strains, locus YFR019W, strain FAB1, stronger effect = lower value",0.981
same,normalized growth,"S. cerevisiae deletion strains, locus YFR028C, strain CDC14, stronger effect = lower value",0.965
same,normalized growth,"S. cerevisiae deletion strains, locus YGR040W, strain KSS1, stronger effect = lower value",0.967
same,normalized growth,"S. cerevisiae deletion strains, locus YGR052W, strain FMP48, stronger effect = lower value",0.992
same,normalized growth,"S. cerevisiae deletion strains, locus YGR092W, strain DBF2, stronger effect = lower value",0.954
same,normalized growth,[2],0.855
same,normalized growth,"S. cerevisiae deletion strains, locus YHR079C, strain IRE1, stronger effect = lower value",0.918
same,normalized growth,"S. cerevisiae deletion strains, locus YHR082C, strain KSP1, stronger effect = lower value",1.07
same,normalized growth,"S. cerevisiae deletion strains, locus YHR205W, strain SCH9, stronger effect = lower value",1
same,normalized growth,"S. cerevisiae deletion strains, locus YIL147C, strain SLN1, stronger effect = lower value",0.961
same,normalized growth,"S. cerevisiae deletion strains, locus YJL095W, strain BCK1, stronger effect = lower value",0.999
same,normalized growth,"S. cerevisiae deletion strains, locus YJL128C, strain PBS2, stronger effect = lower value",0.918
same,normalized growth,"S. cerevisiae deletion strains, locus YJL157C, strain FAR1, stronger effect = lower value",0.984
same,normalized growth,"S. cerevisiae deletion strains, locus YJR016C, strain ILV3, stronger effect = lower value",0.969
same,normalized growth,"S. cerevisiae deletion strains, locus YJR066W, strain TOR1 (second series), stronger effect = lower value",0.989
same,normalized growth,"S. cerevisiae deletion strains, locus YJR066W, strain TOR1, stronger effect = lower value",1.04
same,normalized growth,"S. cerevisiae deletion strains, locus YKL048C, strain ELM1, stronger effect = lower value",0.939
same,normalized growth,"S. cerevisiae deletion strains, locus YKL067W, strain YNK1, stronger effect = lower value",0.967
same,normalized growth,"S. cerevisiae deletion strains, locus YKL101W, strain HSL1, stronger effect = lower value",0.976
same,normalized growth,"S. cerevisiae deletion strains, locus YKL193C, strain SDS22, stronger effect = lower value",0.961
same,normalized growth,"S. cerevisiae deletion strains, locus YKL203C, strain TOR2, stronger effect = lower value",0.989
same,normalized growth,"S. cerevisiae deletion strains, locus YLR113W, strain HOG1, stronger effect = lower value",0.761 (active)
same,normalized growth,"S. cerevisiae deletion strains, locus YLR133W, strain CKI1, stronger effect = lower value",0.986
same,normalized growth,"S. cerevisiae deletion strains, locus YLR403W, strain SFP1, stronger effect = lower value",0.985
same,normalized growth,"S. cerevisiae deletion strains, locus YML070W, strain DAK1, stronger effect = lower value",0.953
same,normalized growth,"S. cerevisiae deletion strains, locus YMR001C, strain CDC5, stronger effect = lower value",0.959
same,normalized growth,"S. cerevisiae deletion strains, locus YMR205C, strain PFK2 (second series), stronger effect = lower value",0.981
same,normalized growth,"S. cerevisiae deletion strains, locus YMR277W, strain FCP1, stronger effect = lower value",0.963
same,normalized growth,"S. cerevisiae deletion strains, locus YNL006W, strain LST8, stronger effect = lower value",0.954
same,normalized growth,"S. cerevisiae deletion strains, locus YNL020C, strain ARK1, stronger effect = lower value",0.99
same,normalized growth,"S. cerevisiae deletion strains, locus YNL161W, strain CBK1, stronger effect = lower value",0.959
same,normalized growth,"S. cerevisiae deletion strains, locus YNL183C, strain NPR1, stronger effect = lower value",1
same,normalized growth,"S. cerevisiae deletion strains, locus YNL207W, strain RIO2, stronger effect = lower value",0.958
same,normalized growth,"S. cerevisiae deletion strains, locus YNL222W, strain SSU72, stronger effect = lower value",0.966
same,normalized growth,"S. cerevisiae deletion strains, locus YNL307C, strain MCK1 (second series), stronger effect = lower value",0.975
same,normalized growth,"S. cerevisiae deletion strains, locus YOL078W, strain AVO1, stronger effect = lower value",0.967
same,normalized growth,"S. cerevisiae deletion strains, locus YOL136C, strain PFK27, stronger effect = lower value",0.98
same,normalized growth,"S. cerevisiae deletion strains, locus YOR061W, strain CKA2, stronger effect = lower value",0.975
same,normalized growth,"S. cerevisiae deletion strains, locus YOR119C, strain RIO1, stronger effect = lower value",1.02
same,normalized growth,"S. cerevisiae deletion strains, locus YOR231W, strain MKK1, stronger effect = lower value",0.949
same,normalized growth,"S. cerevisiae deletion strains, locus YOR329C, strain SCD5, stronger effect = lower value",0.961
same,normalized growth,"S. cerevisiae deletion strains, locus YPL031C, strain PHO85, stronger effect = lower value",0.961
same,normalized growth,"S. cerevisiae deletion strains, locus YPL153C, strain RAD53, stronger effect = lower value",0.953
same,normalized growth,"S. cerevisiae deletion strains, locus YPL204W, strain HRR25, stronger effect = lower value",0.96
same,normalized growth,"S. cerevisiae deletion strains, locus YPL209C, strain IPL1, stronger effect = lower value",0.959
same,normalized growth,"S. cerevisiae deletion strains, locus YPL256C, strain CLN2, stronger effect = lower value",0.85 (active)
same,normalized growth,"S. cerevisiae deletion strains, locus YPR025C, strain CCL1, stronger effect = lower value",0.96
same,normalized growth,"S. cerevisiae deletion strains, locus YPR106W, strain ISR1, stronger effect = lower value",0.969
same,normalized growth,"S. cerevisiae deletion strains, locus YPR111W, strain DBF20, stronger effect = lower value",0.946
same,normalized growth,"S. cerevisiae deletion strains, strain NNK1, stronger effect = lower value",0.96
same,normalized growth,"S. cerevisiae deletion strains, strain TSCII, stronger effect = lower value",0.955
O=C(COC(=O)c1ccccc1C(=O)c1ccccc1)c1ccccc1,normalized growth,[3],0.984
same,normalized growth,[4],0.988
same,normalized growth,[1],0.97
same,normalized growth,[5],0.969
same,normalized growth,[6],0.989
same,normalized growth,[7],0.98
same,normalized growth,"S. cerevisiae deletion strains, locus YGR229C, strain SMI1, stronger effect = lower value",0.993
same,normalized growth,[2],0.861
same,normalized growth,[8],0.98
same,normalized growth,[9],0.979
same,normalized growth,[10],0.957
same,normalized growth,[11],0.998
same,normalized growth,[12],0.912
same,normalized growth,[13],0.984
same,normalized growth,[14],0.936
same,normalized growth,[15],0.933
same,normalized growth,[16],0.99
same,normalized growth,[17],0.978
same,normalized growth,[18],0.902
same,normalized growth,[19],0.99
same,normalized growth,[20],0.971
same,normalized growth,[21],0.989
same,normalized growth,[22],0.975
same,normalized growth,[23],0.979
same,normalized growth,[24],0.95
same,normalized growth,[25],0.868
same,normalized growth,"S. cerevisiae strains, strain wild type, stronger effect = lower value",1
COc1cccc(NC(=O)NC2Cc3ccccc3C2)c1,normalized growth,[3],0.975
same,normalized growth,[4],0.998
same,normalized growth,[1],0.991
same,normalized growth,"S. cerevisiae deletion strains, locus YDL134C, strain PPH21, stronger effect = lower value",0.989
same,normalized growth,[5],0.867
same,normalized growth,[6],1
same,normalized growth,[7],0.989
same,normalized growth,[2],0.929
same,normalized growth,[8],1
same,normalized growth,"S. cerevisiae deletion strains, locus YJL187C, strain SWE1, stronger effect = lower value",0.998
same,normalized growth,[9],0.982
same,normalized growth,[10],0.996
same,normalized growth,[11],0.996
same,normalized growth,[12],0.996
same,normalized growth,[13],0.992
same,normalized growth,[14],0.952
same,normalized growth,[15],0.96
same,normalized growth,[16],0.992
same,normalized growth,[17],0.99
same,normalized growth,[18],0.927
same,normalized growth,"S. cerevisiae deletion strains, locus YMR307W, strain GAS1, stronger effect = lower value",0.999
same,normalized growth,[19],0.994
same,normalized growth,[20],0.973
same,normalized growth,[21],1.01
same,normalized growth,[22],0.978
same,normalized growth,"S. cerevisiae deletion strains, locus YOL006C, strain TOP1, stronger effect = lower value",0.937
same,normalized growth,[23],0.883
same,normalized growth,[24],0.986
same,normalized growth,[25],0.877
